Measurements reported in PubChem BioAssay (EPA / NIEHS).
Inconclusive results are not listed. Calls of active or inactive are those of the source. Rule for the calls: active = hit-call score of the fitted dose curve at least 0.9, where 1 is the maximum; inconclusive = response in the unintended direction; inactive = score below 0.9.

Columns and labels:
[1] = biological target: human Peroxisome Proliferator-activated Receptor alpha (PPARa), PPARA (gene 5465) (UniProt Q07869); test: ATG_PPARa_TRANS: Attagene TRANS-FACTORIAL HepG2 Assay for human Peroxisome Proliferator-activated Receptor alpha (PPARa) (AID 2283001)
Chain of human Peroxisome Proliferator-activated Receptor alpha (PPARa), PPARA (gene 5465) (Q07869 whole entry, looked up, the tested form may be a part): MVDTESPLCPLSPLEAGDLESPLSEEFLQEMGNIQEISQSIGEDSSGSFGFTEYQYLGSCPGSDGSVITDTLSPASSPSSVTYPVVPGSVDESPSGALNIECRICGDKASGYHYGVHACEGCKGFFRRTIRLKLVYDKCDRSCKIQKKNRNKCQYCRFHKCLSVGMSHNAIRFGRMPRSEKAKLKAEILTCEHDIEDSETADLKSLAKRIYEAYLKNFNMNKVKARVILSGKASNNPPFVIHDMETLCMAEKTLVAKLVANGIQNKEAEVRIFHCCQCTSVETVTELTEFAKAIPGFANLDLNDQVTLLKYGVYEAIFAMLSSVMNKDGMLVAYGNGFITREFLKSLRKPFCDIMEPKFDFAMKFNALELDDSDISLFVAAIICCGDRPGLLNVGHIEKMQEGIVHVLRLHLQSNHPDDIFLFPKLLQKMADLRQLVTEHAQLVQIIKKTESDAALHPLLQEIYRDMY
Outline: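 Reporter transcripts from GAL4-UAS units in transfected HepG2 were quantified 24 h after dosing. Detection used reverse transcription, PCR, fluorescent primer extension and capillary electrophoresis, with DMSO as baseline.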

[2] = biological target: Peroxisome proliferator-activated receptor gamma (Homo sapiens) (UniProt P37231); test: ATG_PPARg_TRANS: Attagene TRANS-FACTORIAL HepG2 Assay for human Peroxisome Proliferator-activated Receptor-gamma (PPARg) (AID 2283007)
Chain of Peroxisome proliferator-activated receptor gamma (Homo sapiens) (P37231 whole entry, looked up, the tested form may be a part): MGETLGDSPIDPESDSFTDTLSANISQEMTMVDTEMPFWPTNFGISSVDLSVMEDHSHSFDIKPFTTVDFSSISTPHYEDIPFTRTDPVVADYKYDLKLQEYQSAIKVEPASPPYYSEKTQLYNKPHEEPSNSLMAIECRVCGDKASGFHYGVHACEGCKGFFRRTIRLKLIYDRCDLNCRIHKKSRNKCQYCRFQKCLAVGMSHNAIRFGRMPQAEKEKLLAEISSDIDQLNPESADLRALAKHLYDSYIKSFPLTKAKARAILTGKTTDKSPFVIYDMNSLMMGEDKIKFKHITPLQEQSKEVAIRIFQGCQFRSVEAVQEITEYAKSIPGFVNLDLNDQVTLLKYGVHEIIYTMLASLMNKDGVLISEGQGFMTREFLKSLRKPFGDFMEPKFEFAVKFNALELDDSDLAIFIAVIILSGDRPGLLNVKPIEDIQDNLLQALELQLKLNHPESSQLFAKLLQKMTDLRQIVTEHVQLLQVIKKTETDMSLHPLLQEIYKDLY
Outline: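 A TRANS-format multiplexed reporter assay measures activity of an exogenous chimeric NR-Gal4 protein in HepG2 cells. After 24 h of chemical exposure, reporter transcripts are amplified, fluorescently labelled and sized by capillary electrophoresis, with gain of signal scored against DMSO.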

[3] = biological target: Nuclear receptor subfamily 1 group I member 2 (Homo sapiens) (UniProt O75469); test: ATG_PXR_TRANS: Attagene TRANS-FACTORIAL HepG2 Assay for human Pregnane X Receptor (PXR) (AID 2283008)
Outline: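 Fluorescence intensity of FAM-labelled, HpaI-digested reporter amplicons, separated by capillary electrophoresis, quantifies induction. HepG2 cells with PXR-Gal4 trans-reporter system were exposed 24 h; DMSO defines baseline.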

[4] = biological target: human Retinoic Acid Receptor gamma (RARg), RARG (gene 5916) (UniProt P13631); test: ATG_RARg_TRANS: Attagene TRANS-FACTORIAL HepG2 Assay for human Retinoic Acid Receptor gamma (RARg) (AID 2283009)
Chain of human Retinoic Acid Receptor gamma (RARg), RARG (gene 5916) (P13631 whole entry, looked up, the tested form may be a part): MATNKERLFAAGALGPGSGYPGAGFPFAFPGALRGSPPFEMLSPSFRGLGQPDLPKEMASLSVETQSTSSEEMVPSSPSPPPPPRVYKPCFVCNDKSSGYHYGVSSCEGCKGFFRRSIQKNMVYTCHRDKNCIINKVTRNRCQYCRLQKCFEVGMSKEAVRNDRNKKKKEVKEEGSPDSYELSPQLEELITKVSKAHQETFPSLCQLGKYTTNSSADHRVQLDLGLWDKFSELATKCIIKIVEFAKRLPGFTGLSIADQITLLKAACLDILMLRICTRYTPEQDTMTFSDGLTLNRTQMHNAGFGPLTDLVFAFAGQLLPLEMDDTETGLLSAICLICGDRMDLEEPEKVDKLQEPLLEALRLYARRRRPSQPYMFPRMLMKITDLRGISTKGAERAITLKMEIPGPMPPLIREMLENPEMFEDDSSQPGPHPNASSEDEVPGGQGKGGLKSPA
Outline: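 HepG2 cells transiently transfected with multiplexed reporter units expressing chimeric RARg-GAL4 and GAL4-UAS-driven reporters; 24 h compound exposure. Reporter mRNA quantified by RT-PCR with fluorescent labelling and capillary electrophoresis; gain-of-signal fitted relative to DMSO baseline.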

[5] = biological target: human RAR-related Orphan Receptor beta (RORb), RORB (gene 6096) (UniProt Q92753); test: ATG_RORb_TRANS: Attagene TRANS-FACTORIAL HepG2 Assay for human RAR-related Orphan Receptor beta (RORb) (AID 2283010)
Chain of human RAR-related Orphan Receptor beta (RORb), RORB (gene 6096) (Q92753 whole entry, looked up, the tested form may be a part): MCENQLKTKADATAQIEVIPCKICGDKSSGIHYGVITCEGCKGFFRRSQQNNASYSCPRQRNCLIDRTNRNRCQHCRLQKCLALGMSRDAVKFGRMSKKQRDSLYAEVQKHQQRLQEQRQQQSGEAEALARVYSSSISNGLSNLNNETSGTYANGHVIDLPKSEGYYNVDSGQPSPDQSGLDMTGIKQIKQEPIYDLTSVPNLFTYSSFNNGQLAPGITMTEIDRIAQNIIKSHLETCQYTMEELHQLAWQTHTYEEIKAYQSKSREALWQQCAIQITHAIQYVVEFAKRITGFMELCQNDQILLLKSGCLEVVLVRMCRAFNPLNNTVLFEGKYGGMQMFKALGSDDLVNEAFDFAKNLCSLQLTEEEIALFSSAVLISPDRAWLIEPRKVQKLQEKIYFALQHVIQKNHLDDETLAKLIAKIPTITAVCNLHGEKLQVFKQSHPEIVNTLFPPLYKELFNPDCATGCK
Outline: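 HepG2 cells were transiently transfected with multiplexed GAL4-UAS reporter units expressing chimeric nuclear receptor–GAL4 proteins, then dosed for 24 h. Reporter mRNA was quantified by RT-PCR with fluorescent labelling and capillary electrophoresis; gain of signal was fitted relative to DMSO.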

[6] = biological target: Retinoic acid receptor RXR-alpha (Homo sapiens) (UniProt P19793); test: ATG_RXRa_TRANS: Attagene TRANS-FACTORIAL HepG2 Assay for human Retinoid X Receptor alpha (RXRa) (AID 2283012)
Chain of Retinoic acid receptor RXR-alpha (Homo sapiens) (P19793 whole entry, looked up, the tested form may be a part): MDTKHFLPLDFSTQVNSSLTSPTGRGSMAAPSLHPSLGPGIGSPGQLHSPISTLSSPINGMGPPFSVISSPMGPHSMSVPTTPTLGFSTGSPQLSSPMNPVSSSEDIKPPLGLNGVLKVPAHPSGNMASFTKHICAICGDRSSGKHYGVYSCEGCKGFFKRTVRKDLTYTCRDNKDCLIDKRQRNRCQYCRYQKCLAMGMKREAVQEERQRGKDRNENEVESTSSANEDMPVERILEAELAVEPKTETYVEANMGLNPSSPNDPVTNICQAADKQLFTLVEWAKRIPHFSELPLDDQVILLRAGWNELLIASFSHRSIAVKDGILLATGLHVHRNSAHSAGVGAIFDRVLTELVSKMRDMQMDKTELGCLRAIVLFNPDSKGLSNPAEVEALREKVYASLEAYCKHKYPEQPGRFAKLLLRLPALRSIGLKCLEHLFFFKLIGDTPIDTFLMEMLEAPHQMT
Outline: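 HepG2 cells transiently transfected with multiplexed GAL4-UAS reporter units and chimeric NR-GAL4 fusions, dosed 24 h. Reporter mRNA measured by RT-PCR, FAM labelling, HpaI digestion and capillary electrophoresis; gain-of-signal fitted relative to DMSO baseline.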

[7] = biological target: human Thyroid Receptor alpha (THRa1), THRA (gene 7067) (UniProt P10827); test: ATG_THRa1_TRANS: Attagene TRANS-FACTORIAL HepG2 Assay for human Thyroid Receptor alpha (THRa1) (AID 2283014)
Outline: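 HepG2 cells transiently transfected with multiplexed GAL4-UAS reporter units for exogenous chimeric THRa1-Gal4; reporter mRNA measured 24 h after dosing by RT-PCR, 6-FAM labelling, HpaI digestion and capillary electrophoresis. Gain-of-signal fitted versus DMSO baseline.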

[8] = biological target: Retinoic acid receptor alpha (Homo sapiens) (UniProt P10276); test: ATG_RARa_TRANS: Attagene TRANS-FACTORIAL HepG2 Assay for human Retinoic Acid Receptor alpha (RARa) (AID 2283005)
Chain of Retinoic acid receptor alpha (Homo sapiens) (P10276 whole entry, looked up, the tested form may be a part): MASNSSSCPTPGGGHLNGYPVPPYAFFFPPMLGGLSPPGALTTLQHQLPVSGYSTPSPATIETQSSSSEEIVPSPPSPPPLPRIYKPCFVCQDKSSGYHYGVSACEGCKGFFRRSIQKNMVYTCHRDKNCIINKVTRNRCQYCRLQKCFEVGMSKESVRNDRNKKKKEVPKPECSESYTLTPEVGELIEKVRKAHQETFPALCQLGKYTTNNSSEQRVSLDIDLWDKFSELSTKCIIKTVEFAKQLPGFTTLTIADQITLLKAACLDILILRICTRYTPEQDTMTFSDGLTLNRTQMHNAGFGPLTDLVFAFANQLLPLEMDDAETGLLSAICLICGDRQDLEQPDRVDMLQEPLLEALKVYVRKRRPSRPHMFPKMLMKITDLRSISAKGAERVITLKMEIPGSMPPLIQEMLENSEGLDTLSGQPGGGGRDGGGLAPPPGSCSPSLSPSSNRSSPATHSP
Outline: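 Reporter transcripts, measured by RT-PCR with fluorescent labeling and capillary electrophoresis after 24 h dosing, reflect activity of an exogenous human RARa–GAL4 fusion in transiently transfected HepG2. Fitted for increase relative to DMSO.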

[9] = biological target: human Retinoid X Receptor beta (RXRb), RXRB (gene 6257) (UniProt P28702); test: ATG_RXRb_TRANS: Attagene TRANS-FACTORIAL HepG2 Assay for human Retinoid X Receptor beta (RXRb) (AID 2283013)
Chain of human Retinoid X Receptor beta (RXRb), RXRB (gene 6257) (P28702 whole entry, looked up, the tested form may be a part): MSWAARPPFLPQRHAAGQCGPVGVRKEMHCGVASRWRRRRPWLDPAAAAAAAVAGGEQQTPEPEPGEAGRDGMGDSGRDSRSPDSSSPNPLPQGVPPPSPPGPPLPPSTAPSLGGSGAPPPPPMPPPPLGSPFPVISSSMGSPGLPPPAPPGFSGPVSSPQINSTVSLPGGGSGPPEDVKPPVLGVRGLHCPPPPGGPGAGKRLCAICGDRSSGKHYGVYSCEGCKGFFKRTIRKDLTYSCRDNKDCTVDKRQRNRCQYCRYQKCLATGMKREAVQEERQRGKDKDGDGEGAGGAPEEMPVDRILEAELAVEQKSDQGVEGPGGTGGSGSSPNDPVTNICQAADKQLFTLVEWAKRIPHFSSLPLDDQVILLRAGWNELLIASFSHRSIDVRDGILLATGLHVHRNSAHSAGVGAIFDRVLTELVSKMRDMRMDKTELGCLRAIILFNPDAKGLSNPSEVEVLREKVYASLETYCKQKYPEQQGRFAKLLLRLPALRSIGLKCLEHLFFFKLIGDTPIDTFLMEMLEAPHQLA
Outline: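 HepG2 cells transiently transfected with multiplexed reporter units driven by GAL4-UAS and exogenous chimeric NR-Gal4 proteins; treated 24 h. Reporter mRNA measured by RT-PCR, 6-FAM labelling and capillary electrophoresis; gain-of-signal fitted versus DMSO baseline.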

[10] = biological target: human RAR-related Orphan Receptor gamma (RORg), RORC (gene 6097) (UniProt P51449); test: ATG_RORg_TRANS: Attagene TRANS-FACTORIAL HepG2 Assay for human RAR-related Orphan Receptor gamma (RORg) (AID 2283011)
Chain of human RAR-related Orphan Receptor gamma (RORg), RORC (gene 6097) (P51449 whole entry, looked up, the tested form may be a part): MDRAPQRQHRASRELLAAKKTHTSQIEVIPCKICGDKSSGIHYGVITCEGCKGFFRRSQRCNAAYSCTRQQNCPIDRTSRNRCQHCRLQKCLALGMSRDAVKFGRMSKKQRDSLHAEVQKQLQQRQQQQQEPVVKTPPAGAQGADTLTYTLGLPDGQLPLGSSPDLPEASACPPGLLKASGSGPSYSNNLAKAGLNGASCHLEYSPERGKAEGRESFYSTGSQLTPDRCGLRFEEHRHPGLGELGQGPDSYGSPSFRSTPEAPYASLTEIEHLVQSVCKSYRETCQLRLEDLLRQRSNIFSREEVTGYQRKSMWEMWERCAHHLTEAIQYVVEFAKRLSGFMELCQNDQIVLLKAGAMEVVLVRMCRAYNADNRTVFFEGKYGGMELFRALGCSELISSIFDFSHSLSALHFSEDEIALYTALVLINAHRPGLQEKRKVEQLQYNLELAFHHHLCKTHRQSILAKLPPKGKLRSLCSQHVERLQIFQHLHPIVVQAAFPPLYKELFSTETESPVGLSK
Outline: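 Readout: reporter transcript induction (RT-PCR, fluorescent primer extension, capillary electrophoresis) after 24 h compound exposure of transiently transfected HepG2 cells carrying a RORg-Gal4 chimera and GAL4-UAS reporters; DMSO served as baseline, with increasing signal fitted.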

[11] = biological target: human Peroxisome Proliferator-activated Receptor delta (PPARd), PPARD (gene 5467) (UniProt Q03181); test: ATG_PPARd_TRANS: Attagene TRANS-FACTORIAL HepG2 Assay for human Peroxisome Proliferator-activated Receptor delta (PPARd) (AID 2283002)
Chain of human Peroxisome Proliferator-activated Receptor delta (PPARd), PPARD (gene 5467) (Q03181 whole entry, looked up, the tested form may be a part): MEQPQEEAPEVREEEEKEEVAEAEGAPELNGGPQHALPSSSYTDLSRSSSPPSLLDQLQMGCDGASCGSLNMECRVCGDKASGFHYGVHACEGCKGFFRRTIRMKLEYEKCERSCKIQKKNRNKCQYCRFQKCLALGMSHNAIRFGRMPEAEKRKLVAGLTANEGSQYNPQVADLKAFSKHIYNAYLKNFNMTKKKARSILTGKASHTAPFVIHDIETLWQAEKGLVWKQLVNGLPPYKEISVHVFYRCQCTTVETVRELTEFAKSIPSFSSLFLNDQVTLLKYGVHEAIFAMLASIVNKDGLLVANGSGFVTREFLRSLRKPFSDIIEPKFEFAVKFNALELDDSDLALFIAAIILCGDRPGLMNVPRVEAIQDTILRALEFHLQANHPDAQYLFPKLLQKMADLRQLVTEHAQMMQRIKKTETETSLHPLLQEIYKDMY
Outline: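 Transient HepG2 transfection (multiple GAL4-UAS RTUs, chimeric receptor-Gal4); 24 h dosing; total RNA → oligo(dT) RT → PCR → 6-FAM primer extension → HpaI cut → CE. Positive direction vs DMSO.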

[12] = biological target: human Retinoic Acid Receptor beta (RARb), RARB (gene 5915) (UniProt P10826); test: ATG_RARb_TRANS: Attagene TRANS-FACTORIAL HepG2 Assay for human Retinoic Acid Receptor beta (AID 2283004)
Chain of human Retinoic Acid Receptor beta (RARb), RARB (gene 5915) (P10826 whole entry, looked up, the tested form may be a part): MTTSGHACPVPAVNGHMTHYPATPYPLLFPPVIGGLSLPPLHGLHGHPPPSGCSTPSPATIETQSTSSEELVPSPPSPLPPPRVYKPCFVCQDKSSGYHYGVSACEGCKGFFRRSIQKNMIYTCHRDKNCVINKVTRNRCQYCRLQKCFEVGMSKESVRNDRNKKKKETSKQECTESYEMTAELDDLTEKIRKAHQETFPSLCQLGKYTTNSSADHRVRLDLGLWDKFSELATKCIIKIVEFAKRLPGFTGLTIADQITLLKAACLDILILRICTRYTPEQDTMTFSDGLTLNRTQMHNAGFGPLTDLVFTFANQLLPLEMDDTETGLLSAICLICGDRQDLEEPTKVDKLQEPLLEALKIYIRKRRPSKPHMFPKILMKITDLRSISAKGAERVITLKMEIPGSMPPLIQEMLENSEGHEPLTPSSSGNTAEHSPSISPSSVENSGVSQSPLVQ
Outline: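 HepG2 cells transiently transfected with multiplexed GAL4-UAS reporter units expressing chimeric NR–Gal4 fusions; 24 h compound exposure. Reporter mRNA quantified by RT-PCR, 6-FAM labelling, HpaI digestion and capillary electrophoresis; gain-of-signal fitted against DMSO baseline.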

Measured: AC50

CCCCCCCCCOS(=O)(=O)O
active: [2] 30.6 µM
inactive: [1] | [3]

C=C(C)C(=O)OCCN(C)C
inactive: [1] | [3] | [4]

CCC(C)COC(=O)CC(C)C (configuration not stated)
inactive: [1] | [2] | [3] | [5] | [6] | [7]

CCCCCCCCOC(=O)c1ccc(O)cc1
inactive: [1] | [8] | [3] | [4]
active: [9] 11.1 µM

CC(CCO)CC(C)(C)C (configuration not stated)
inactive: [1] | [8] | [2] | [3] | [4] | [9]

CCOc1ccc(NC(C)=O)cc1
inactive: [1] | [2] | [3] | [5] | [10] | [7]

CC(C)=CCCC(C)=CC(=O)O
active: [2] 57.3 µM
inactive: [1] | [3] | [10] | [9]

c1ccc2scnc2c1
inactive: [1] | [2] | [3] | [10] | [9]

CCc1cccc(O)c1
inactive: [1] | [2] | [3] | [5] | [10] | [6]

COc1ccc(C(C)=O)cc1
inactive: [1] | [2] | [3] | [5] | [10] | [6]

O=C(C=Cc1ccccc1)OCCCc1ccccc1
inactive: [1] | [8] | [4]
active: [3] 22.5 µM | [9] 66.6 µM

CC1COC(=O)O1 (configuration not stated)
inactive: [1] | [2] | [7]

C1COCO1
inactive: [1] | [2] | [7]

CCCCCCCCOS(=O)(=O)O
active: [2] 47.6 µM | [9] 100 µM
inactive: [1] | [10] | [6]

CCOC(=O)COC(=O)c1ccccc1C(=O)OCC
inactive: [1] | [2]

CC1=CC[C@@H]2C[C@H]1C2(C)C
inactive: [1] | [11] | [6] | [7]

C=C(C)C(=O)OCCC[Si](OC)(OC)OC
inactive: [1] | [12] | [3] | [5] | [10]

COC(=O)c1cccc(C(=O)OC)c1
inactive: [1] | [2] | [3] | [4] | [5] | [10] | [9]

CCC(C)C1CCCCC1=O (configuration not stated)
not listed: [11]
inactive: all other assays above

CCCCCC1C(=O)CCC1CC(=O)OC (configuration not stated)
not listed: [5] | [6] | [10] | [11]
inactive: all other assays above

CCCOC(=O)CC
inactive: [1] | [2] | [6] | [7]

NCCN1CCNCC1
active: [9] 25.3 µM
not listed: [1] | [6] | [7] | [8]
inactive: all other assays above

COc1ccccc1O
inactive: [11] | [2] | [3] | [5] | [10]

CC(=O)CC(=O)N(C)C
inactive: [1] | [3] | [10] | [7]

C=C(C)C(=O)OCCOCCOC(=O)C(=C)C
inactive: [1] | [3] | [6]

CC12CCC(C1)C(C)(C)C2O (configuration not stated)
inactive: [11] | [12] | [3] | [10] | [6] | [9]

Nc1ccc(O)c(N)c1
inactive: [1] | [3] | [9] | [7]

C=C1CC[C@H]2O[C@]2(C)CC[C@@H]2[C@@H]1CC2(C)C
inactive: [11] | [2] | [3] | [5] | [6] | [7]
active: [9] 100 µM

CC(C)C(=O)OCC=Cc1ccccc1
inactive: [11] | [2] | [5] | [10]
active: [3] 22.1 µM

OC[C@H]1O[C@@H](O[C@H]2[C@H](O)[C@@H](O)[C@H](O)O[C@@H]2CO)[C@H](O)[C@@H](O)[C@H]1O
not listed: [1] | [4] | [8] | [10]
inactive: all other assays above

CC(=O)c1cccnc1
inactive: [1] | [7]

[Cl][Dy]([Cl])[Cl]
inactive: [1] | [3] | [6] | [9] | [7]

C=C(C)C(=O)OCCC(C)OC(=O)C(=C)C (configuration not stated)
inactive: [1] | [3] | [9]

CC(O)COCC(C)O (configuration not stated)
inactive: [1] | [3] | [10] | [6]

O=S(=O)(O)c1cc(S(=O)(=O)O)c2c(N=Nc3ccccc3)c(O)ccc2c1
inactive: [1] | [3] | [5]

CC1=CCC(C(C)(C)O)CC1 (configuration not stated)
inactive: [1] | [3] | [5] | [7]

CCCCCCOC(C)=O
inactive: [11]

CC/C=C\CCOC(=O)C(C)C
inactive: [11] | [8] | [2] | [5] | [9] | [7]

NC(=O)NC(N)=O
inactive: [11] | [12] | [3] | [4] | [6] | [9]

C[N+](C)(C)CCO
inactive: [11] | [2] | [3] | [10] | [6]

CC(=O)c1ccc2ccccc2c1
inactive: [1] | [3] | [10] | [7]

C[C@H](CCC(=O)O)[C@H]1CC[C@H]2[C@@H]3CC[C@@H]4C[C@H](O)CC[C@]4(C)[C@H]3CC[C@]12C
inactive: [10] | [6]
active: [11] 54.1 µM | [2] 29.1 µM | [3] 8.67 µM

CC(=O)CC(C)(C)C1CCCCC1
inactive: [11] | [12] | [8] | [3] | [4] | [6] | [9]

CCCCCC1CCC(=O)O1 (configuration not stated)
inactive: [1] | [3] | [6]

[Cu+]
not listed: [1] | [9]
inactive: all other assays above

CC(=O)c1ccc(O)cc1
inactive: [11] | [2] | [3] | [5] | [10] | [6] | [9]

CCCCOCCOC(=O)c1ccccc1C(=O)OCCOCCCC
inactive: [11] | [4] | [6]
active: [2] 27.5 µM | [3] 7.61 µM

CC(CO)c1ccccc1 (configuration not stated)
inactive: [1] | [3] | [10] | [9] | [7]

CC1(C)CC(=O)CC(C)(C)N1
inactive: [11] | [2] | [3] | [10]

O=C1Cc2ccccc2C1
active: [3] 27.9 µM
inactive: [11] | [2] | [10] | [6] | [9]

c1ccc(Cc2ccccc2)cc1
inactive: [1] | [3] | [6] | [9] | [7]

C=CC(C)(CCC=C(C)C)OC(=O)CC (configuration not stated)
inactive: [1] | [3] | [10]

CNC(=C[N+](=O)[O-])NCCSCc1ccc(CN(C)C)o1
inactive: [11] | [12] | [3] | [4] | [10] | [6]
